Results: PMC4336329 (PLoS ONE, 2015)
Out of some 310,000 compounds screened, about 14,000 (4.5%) showed an effect of 50% or more. The effect is printed as a negative number. The list comes from a sample in which strong results are over-represented; it also holds similar structures and randomly drawn compounds.

molecular target: human ether-à-go-go-related gene (hERG) potassium channel (human, UniProt Q12809); assay: primary screen, population patch clamp on CHO cells stably expressing hERG; higher = less effect of the substance
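Note: peak tail current of the secondary pulse compared with the same well before compound.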

human ether-à-go-go-related gene (hERG) potassium channel, sequence (Q12809 whole entry, looked up): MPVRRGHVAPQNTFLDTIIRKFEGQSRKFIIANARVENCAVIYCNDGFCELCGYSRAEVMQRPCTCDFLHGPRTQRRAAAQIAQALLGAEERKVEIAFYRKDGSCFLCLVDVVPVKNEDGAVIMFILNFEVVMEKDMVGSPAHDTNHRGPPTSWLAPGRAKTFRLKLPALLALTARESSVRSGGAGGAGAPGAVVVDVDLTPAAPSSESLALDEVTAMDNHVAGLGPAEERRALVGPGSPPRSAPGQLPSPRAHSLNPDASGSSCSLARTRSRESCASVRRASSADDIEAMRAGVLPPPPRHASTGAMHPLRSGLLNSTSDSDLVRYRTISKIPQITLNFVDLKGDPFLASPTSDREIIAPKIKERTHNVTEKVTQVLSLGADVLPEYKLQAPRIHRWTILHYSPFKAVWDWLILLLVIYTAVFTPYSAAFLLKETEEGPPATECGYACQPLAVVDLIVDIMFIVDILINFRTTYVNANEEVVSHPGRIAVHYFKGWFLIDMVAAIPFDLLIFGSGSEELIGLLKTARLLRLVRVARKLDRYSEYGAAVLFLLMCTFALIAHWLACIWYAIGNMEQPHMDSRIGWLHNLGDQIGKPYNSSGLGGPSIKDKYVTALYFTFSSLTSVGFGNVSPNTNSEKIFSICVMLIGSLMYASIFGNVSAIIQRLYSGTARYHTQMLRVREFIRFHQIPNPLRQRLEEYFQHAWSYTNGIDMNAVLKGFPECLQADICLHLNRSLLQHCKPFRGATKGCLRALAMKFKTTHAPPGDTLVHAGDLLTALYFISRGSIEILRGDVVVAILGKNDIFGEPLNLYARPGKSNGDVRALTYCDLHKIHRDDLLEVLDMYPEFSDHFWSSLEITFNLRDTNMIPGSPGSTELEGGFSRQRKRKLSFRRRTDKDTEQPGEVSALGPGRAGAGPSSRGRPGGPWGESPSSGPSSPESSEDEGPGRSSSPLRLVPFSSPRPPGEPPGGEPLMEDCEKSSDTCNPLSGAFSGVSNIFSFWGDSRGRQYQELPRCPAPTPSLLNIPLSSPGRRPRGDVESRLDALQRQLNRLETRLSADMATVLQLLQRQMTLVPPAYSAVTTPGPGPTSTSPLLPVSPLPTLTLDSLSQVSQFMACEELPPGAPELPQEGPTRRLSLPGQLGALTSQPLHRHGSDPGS

Structure (SMILES)	hERG current change (%, negative = inhibition) at 10uM [%]
CNS(=O)(=O)c1ccc2c3c(cccc13)C(=O)N2	9.73
COc1ccccc1NS(=O)(=O)c1ccc(O)cc1	1.44
COc1ccc(N2CCN(c3nc4cc(C)ccc4cc3C=O)CC2)cc1	16.6
Cc1csc(NC(=O)CSc2nnc(-c3ccco3)n2C)n1	-31.6
CCC(=O)Nc1ccc(N2CCOCC2)c(S(=O)(=O)Nc2ccc(Cl)cc2)c1	-25.2
Cc1ccc(CNC(=O)CCC2CCCN(C(=O)CCC(F)(F)F)C2)o1 (stereo not drawn)	3.62
Cn1cc(CN2CCC(n3nccc3NC(=O)Cc3ccccc3)CC2)cn1	-41.8
Cc1ccccc1C(=O)NC(=S)Nc1ccc(S(=O)(=O)N2CCOCC2)cc1	-40
COCCCNC(=O)CN1C(=O)/C(=C\c2ccc(C)cc2)Sc2ccccc21	-15.8
CCC[N+](CC#Cc1ccccc1)(CCC)CC(=O)OCC	-1.25
CCOC(=O)N1CCC(=NNC(=O)c2ccc(O)cc2)CC1	4.27
Cc1ccc2sc(N(CCCN(C)C)C(=O)c3nc4ccccc4s3)nc2c1C.Cl	3.59
CCN(Cc1ccccc1)C(=O)c1cccnc1	2.64
O=C(/C=C/c1cccc([N+](=O)[O-])c1)NCc1ccccc1	-23.2
CSCCC(=O)N1CCCC(CNC(=O)c2ccc(-c3ccccc3)cc2)C1 (stereo not drawn)	-73.2
Cn1cc(CN2CCN(c3ccccc3)CC2)c2ccccc21	-54
COCCCn1c(-c2ccco2)nc2ccccc2c1=O	-16
CC(C)(C)NCC(O)COc1c(F)cc(Br)cc1F.Cl (stereo not drawn)	-7.38
CC(C)(C)[C@H]1C=C(C(=O)NCc2ccccc2)O[C@@H](OCc2ccc(CO)cc2)C1	-12.9
Cc1cc(S(=O)(=O)NCC(C)C)ccc1OCC(=O)NCc1ccco1	-73.4
COc1cccc(N2CCN(C(=O)CC(C)(C)CC3=NS(=O)(=O)c4ccccc4N3)CC2)c1	-6.09
CCN(C(=O)c1ccc(C)c(Br)c1)c1ccccc1	-20.5

Structure (SMILES)	hERG current change (%, negative = inhibition) at 10uM [%]
CCCCNC(=O)c1cc2c(-c3ccc(Cl)cc3)nn(C)c2s1	-7.09
COc1ccc(C(=O)C2CCN(C(=S)Nc3ccc(F)cc3)CC2)cc1	-46.9
CCOc1ccc(S(=O)(=O)N2CCOCC2)cc1NC(=O)CN1C(=O)NC2(CCCC2)C1=O	5.87
CS(=O)(=O)c1ccc(C(=O)NCC(c2ccco2)N2CCCCC2)cc1 (stereo not drawn)	18
COc1cc2c(cc1OC)C(c1cccs1)N(C(=O)C(C)C)CC2 (stereo not drawn)	-19.2
CC(=NC1CC1)c1c(-c2ccccc2)[nH]n(-c2nc3ccccc3s2)c1=O	9.63
CC(=O)Nc1ccc(OCCC[n+]2ccccc2)cc1.[Cl-]	40.4
COc1cc(C(=S)N2CCOCC2)cc(OC)c1OC(=O)c1ccc([N+](=O)[O-])cc1[N+](=O)[O-]	-4.69
CCOc1ccc(S(=O)(=O)N2CCN(CC(O)COc3cccc([N+](=O)[O-])c3)CC2)cc1 (stereo not drawn)	-65.5
CCOC(=O)Cn1c(=O)oc2cc(S(=O)(=O)N3CCn4c3nc3ccccc34)ccc21	-56.3
Cc1cc(NC(=O)CCN2CCC(C(N)=O)CC2)ccc1Br	-26.7
COc1cc2cc(CN(CCN3CCCC3)C(=O)Nc3ccccc3Cl)c(=O)[nH]c2cc1OC	-6.16
O=C(O)C1CCN(C(=O)Cc2ccccc2)CC1	6.27
O=C(O)C1(P(=O)(c2ccccc2)c2ccccc2)CCC1	-3.46
[N-]=[N+]=NC[C@H](Cc1ccccc1)N1CC[C@@H](NC(=O)OCc2ccccc2)CCC1=O	-52.5
O=C(c1ccc2c(c1)OCO2)C1CCCN(CC2CCCCC2)C1 (stereo not drawn)	-71.8
CCC(C(=O)Nc1ccc(C(C)C)cc1)c1ccccc1 (stereo not drawn)	11.8
CS(=O)(=O)Cc1ccc(C(=O)NC2CCN(Cc3ccccc3)C2)cc1 (stereo not drawn)	-5.28
Cc1nc(SCC(=O)c2ccc(F)cc2)c([N+](=O)[O-])[nH]1	27.3
CCCCNC(=O)c1cn(CC)c2ccc(S(=O)(=O)N3CCCC3)cc2c1=O	-38.1
C/C(CC(=O)Nc1ccc2c(c1)OCCO2)=N\NC(=O)c1ccc([N+](=O)[O-])cc1Cl	-5.37
COc1ccccc1C(=O)N1CCN(c2cccc(Cl)c2)CC1	0.406

Structure (SMILES)	hERG current change (%, negative = inhibition) at 10uM [%]
CCCCc1c(C)nc2ccccc2c1SCCC#N	-50.6
Cc1ccccc1NC(=O)Cc1nc(COC(=O)c2ccc(Cl)nc2)cs1	2.75
Cn1ccnc1C(O)c1ccc(OCc2ccccc2)cc1 (stereo not drawn)	4.19
CCOC(=O)N1CCN(C(=O)C2CCN(Cc3nc(-c4ccccc4C)oc3C)CC2)CC1	-58.3
CC(c1nnc(Sc2nnnn2-c2ccccc2)n1-c1ccc(F)cc1)N(C)C (stereo not drawn)	3.57
[N-]=[N+]=NCCN1CCN(CCc2ccccc2)CCC1=O	9.16
CC(C)(CC(=O)N1CCN(c2ccc(Cl)cc2)CC1)CC1=NS(=O)(=O)c2ccccc2N1	-61.1
NC(=O)c1cc(-c2csc(-c3cccnc3)n2)ccc1O	5.27
O=S(=O)(NCC(c1cccnc1)N1CCN(Cc2ccccc2)CC1)c1ccc(Cl)cc1 (stereo not drawn)	-78.3
CC1(C)C=Cc2cc3ccc(=O)oc3cc2O1	3.51
Cc1cc(NC(=O)C23CC4CC(C2)CC(n2cnc([N+](=O)[O-])n2)(C4)C3)no1	-32.4
O=c1ccc2cc(S(=O)(=O)Nc3ccc(Br)cc3)ccc2o1	5.32
O=C(CN(C(=O)c1csnn1)c1cccc2ccccc12)NC1CCCC1	-2.34
COc1cc(OC)cc(C(=O)N2CCC(n3c(C)nc4cc(F)ccc43)CC2)c1	-59
COc1cccc(/C=N/NC(=O)c2cccc([N+](=O)[O-])c2)c1OS(=O)(=O)c1ccccc1	-16.2
C(=N\C(/N=C/c1ccco1)c1ccco1)/c1ccco1	-5.1
COc1cc2cc(CN(CCO)S(=O)(=O)c3ccccc3Cl)c(=O)[nH]c2cc1OC	0.98
Cc1cccc(OCC(O)Cn2c(=N)n(CCN3CCCCC3)c3ccccc32)c1.Cl (stereo not drawn)	-80.5
Cn1c(COc2cccc3cccnc23)nnc1SCC(=O)O	9.13
C=CCNC(=O)CN(CCc1ccccc1)S(=O)(=O)c1ccccc1	-17.6
COCCn1cnnc1SCC(=O)Nc1cccc(S(=O)(=O)N2CCCCC2)c1	-17.8
CCOC(=O)C1(CCCc2ccccc2)CCN(C(=O)CCc2cnccn2)CC1	-66.4

Structure (SMILES)	hERG current change (%, negative = inhibition) at 10uM [%]
Cc1cccc(NC(=O)CCCCCN2C(=O)[C@@H]3Cc4ccccc4CN3C2=O)c1	-21.7
CCOCCn1c(SCc2ccc(C)cc2)nc2c1c(=O)[nH]c(=O)n2C	14.5
O=C(COC(=O)c1ncc(Cl)c(Cl)c1Cl)NCc1ccccc1	2.42
O=C(N/C(=C/c1ccco1)C(=O)N1CCCC1)c1cccs1	-0.326
O=C(NCCc1c[nH]c2ccccc12)C(F)(F)F	3.79
Cc1c(NC(=O)COC(=O)C2(c3ccccc3F)CCCC2)c(=O)n(-c2ccccc2)n1C	-1.01
Cc1noc(C)c1C(=O)OCC(=O)c1cc(C)n(Cc2ccccc2Cl)c1C	-7.65
Cc1cc(C)n(-c2ccc(C(F)(F)F)cc2[N+](=O)[O-])n1	1.78
CCCOc1ccccc1C(=O)N(Cc1cccc(Br)c1)C1CCS(=O)(=O)C1 (stereo not drawn)	-35.4
c1ccc(C(c2ccccc2)c2noc(CN3CCN(CC4CC4)CC3)n2)cc1	-61.6
O=C(NCCc1ccccc1)C1CCC(=O)N(Cc2cccc(C(F)(F)F)c2)C1 (stereo not drawn)	-14.2
COc1ccc(NC(=O)CC(c2ccc(F)cc2)c2ccc(OC(C)C)cc2)cc1 (stereo not drawn)	3.91
O=S(=O)(CCN1CCOCC1)c1ccc(OC(F)(F)F)cc1	2.9
O=C(Nc1cccc(S(=O)(=O)N2CCCCC2)c1)c1cc([N+](=O)[O-])ccc1N1CCOCC1	-64.2
CC(=O)C(c1ccccc1)C(c1ccccc1)C(C)[N+](=O)[O-] (stereo not drawn)	14.3
CC(Nc1cc(C)cc(C)c1)=[N+](C)CCNS(=O)(=O)c1ccc(Cl)cc1.[I-]	-48.5
Cc1cccc(NC(=O)CN(C)S(=O)(=O)c2ccc(-c3ccc(=O)[nH]n3)s2)c1C	-19.9
Cc1ccc(N/C=C(\C#N)S(=O)(=O)c2ccccc2)cc1	14.3
CCOC(=O)N1CCC(NC(=O)CN(c2ccc(C(C)C)cc2)S(=O)(=O)c2c(C)nn(C)c2C)CC1	-10.3
O=C(O)CCCCCCCCc1cn(Cc2ccc(C(=O)c3ccccc3)cc2)nn1	19.5
Cc1cc(NC(=O)CSc2nnc(-c3ccc(Br)o3)n2Cc2ccccc2)no1	-51.2
